The sample as a whole holds a higher share of hits than the screen did.
NS1 function inh: influenza NS1 inhibition. Potency, µM (titrated, usually from 46.1 µM). hit rate 0.4% among 270,000. AID 2326; note: actives are rising curves; nearly all actives have a fitted effect of over 50% in size
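A cell-based growth assay was used: compounds that relieve NS1-induced slow growth of budding yeast raise OD600. Assay medium was yeast nitrogen base with ammonium sulphate and -URA supplement, pH 6.0, with 2% galactose.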
AmpC no deterg: inhibitors of E. coli AmpC beta-lactamase without detergent | P00811 | hit rate 0.52% among 330,000 | AmpC nitrocefin hydrolysis, absorbance 480 nm, 0.0001% Triton | Potency, µM (series often up to 57.1 µM), hits mostly inhibitors; active = well fitted curve in the direction sought with a large enough effect; inconclusive = small, poorly fitted or top-dose-only effect, or another doubt; inactive = no such curve, though single readings can be large; an effect the other way counts as inactive or inconclusive; note: nearly all actives have a fitted effect of over 20% in size
Target sequence (P00811 whole entry, looked up): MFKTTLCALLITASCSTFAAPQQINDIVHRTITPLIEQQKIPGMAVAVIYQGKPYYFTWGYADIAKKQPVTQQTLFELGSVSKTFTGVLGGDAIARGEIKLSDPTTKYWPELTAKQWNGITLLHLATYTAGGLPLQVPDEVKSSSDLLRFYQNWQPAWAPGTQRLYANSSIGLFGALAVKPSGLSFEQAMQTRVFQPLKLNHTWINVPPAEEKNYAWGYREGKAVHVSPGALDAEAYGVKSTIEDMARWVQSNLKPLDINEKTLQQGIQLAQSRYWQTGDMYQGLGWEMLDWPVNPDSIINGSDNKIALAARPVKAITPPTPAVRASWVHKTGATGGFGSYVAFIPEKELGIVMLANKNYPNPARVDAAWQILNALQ
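20 mM phosphate pH 7.0 + 0.01% (detergent screen) or 0.0001% Triton X-100; 5.3 nM AmpC reagent; cpd preinc 15 min RT; nitrocefin (800 uM stock) to start; A480 q20 s × 4 min; Activity was normalised to no-enzyme and no-compound control wells.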
AmpC inh detg: AmpC beta-lactamase inhibition with detergent present. hit rate 0.041% among 370,000. Potency, µM (highest dose often 114 µM), actives largely listed as inhibitors. AID 485294. AmpC hydrolysis of nitrocefin, absorbance 480 nm, 0.01% Triton; active = well fitted curve in the direction sought with a large enough effect; inconclusive = small, poorly fitted or top-dose-only effect, or another doubt; inactive = no such curve, though single readings can be large; an effect the other way counts as inactive or inconclusive; note: nearly all actives have a fitted effect of over 25% in size
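20 mM phosphate pH 7.0 + 0.01% (detergent screen) or 0.0001% Triton X-100; 5.3 nM AmpC reagent; cpd preinc 15 min RT; nitrocefin (800 uM stock) to start; A480 q20 s × 4 min; Activity was normalised to no-enzyme and no-compound control wells.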
CHX counter-1: affects cycloheximide protein synthesis inhibition readout, counter-screen; hit rate 12% among 300,000; cell reporter, cycloheximide protein synthesis inhibition counterscreen; AID 2314; max response, %; in the data active = max response mostly above about 13%, no sharp cut-off; inactive = mostly below about 14%; note: read at 38.3 µM for the half of the compounds with a filed dose
Shiga toxin inh: Shiga toxin inhibition; Vero cells, Shiga toxin protein synthesis inhibition reporter; inhibition, % at 38.7 µM; hit rate 9.2% among 290,000; in the data active = inhibition mostly above about 28%, no sharp cut-off; inactive = mostly below about 43%
CHX counter-2: counter-screen for Shiga toxin inhibitors: cycloheximide protein synthesis block; shares compounds with Shiga toxin inh; Cycloheximide counterscreen, protein synthesis reporter, Shiga toxin assay; Potency, µM (highest dose often 38.3 µM), hits mostly activators; hit rate 3% among 510; AID 2318
Of the large screens only hits and unclear results are named; the others gave an inactive call (follow-up assays come after a bar, where shown). Unless noted, calls come from the whole dose curve.

COc1ccc2c(c1OC)C(=O)N1c3ccccc3C(=O)N(c3ccccc3F)C21 (stereo unspecified)	none
CON(C)S(=O)(=O)c1cccc(C(=O)NC2CCSc3ccccc32)c1 (stereo unspecified)	Shiga toxin inh 77 | CHX counter-2 inactive
Cn1c(-[n+]2c(-c3ccccc3)cc(-c3ccccc3)cc2-c2ccccc2)nc2cc([N+](=O)[O-])ccc21	Shiga toxin inh 42 | CHX counter-2 inactive
O=C(NCCCO)/C(=C\c1ccco1)NC(=O)c1ccco1	Shiga toxin inh 38 | CHX counter-2 inactive
Cc1ccc(C2CCN(C(=O)c3cnn(-c4ccc(C)c(C)c4)c3C3CCN(C(=O)OC(C)(C)C)CC3)C2)cc1 (stereo unspecified)	none (no result: NS1 function inh, AmpC no deterg, CHX counter-1, Shiga toxin inh)
COc1ccccc1NC(=O)c1ccc(NC(=O)c2ccco2)cc1	Shiga toxin inh 43 | CHX counter-2 inactive
O=C(Nc1ccccc1Br)N1CCN2CCCCC2C1 (stereo unspecified)	none (no result: NS1 function inh, AmpC no deterg, CHX counter-1, Shiga toxin inh)
O=C(COc1ccccc1Br)NC(=O)NC1CCCC1	AmpC inh detg inconclusive (no result: NS1 function inh, CHX counter-1, Shiga toxin inh)
COc1ccccc1C(=O)NC(=O)COC(=O)CCOc1ccc(C)cc1	AmpC inh detg inconclusive (no result: NS1 function inh, CHX counter-1, Shiga toxin inh)
COc1ccccc1CNc1nc2ccccc2n1CCN1CCCCC1	Shiga toxin inh 66 | CHX counter-2 inactive
COC(=O)c1sc(NC(=O)COc2cccc(C)c2)nc1C	Shiga toxin inh 28 | CHX counter-2 inactive
Cc1cc(NC(=O)c2cccc(Br)c2)n[nH]1	none (no result: NS1 function inh, CHX counter-1, Shiga toxin inh)
CCOC(=O)c1c(C)[nH]c(C2=NNC(=NC3CC3)SC2)c1C	Shiga toxin inh 32 (no result: NS1 function inh) | CHX counter-2 0.05µM
O=C(/C=C/C#Cc1cccc(NS(=O)(=O)c2ccccc2)c1)NO	Shiga toxin inh 65 (no result: NS1 function inh, AmpC no deterg, AmpC inh detg) | CHX counter-2 inactive
c1ccc(-c2nnc(N3CCN(c4ccccn4)CC3)c3ccccc23)cc1	none
O=C(CCCCCn1c(=S)[nH]c2ccc(N3CCOCC3)cc2c1=O)NC1CCN(Cc2ccccc2)CC1	AmpC inh detg inconclusive (no result: NS1 function inh)
Cc1cc(C(=O)COC(=O)CNS(=O)(=O)c2ccc3ccccc3c2)c(C)n1-c1ccccc1	NS1 function inh inconclusive, AmpC inh detg inconclusive, Shiga toxin inh active | CHX counter-2 inactive
O=C(OCC(=O)N1CCC(c2ccccc2)=N1)c1ccc([N+](=O)[O-])s1	none (no result: NS1 function inh, CHX counter-1, Shiga toxin inh)
CC(=O)Nc1ccc(NC(=O)COC(=O)c2c3c(nc4ccccc24)CCN(Cc2ccccc2)C3)cc1	Shiga toxin inh 22 | CHX counter-2 inactive
CC1(C)OC(=O)C(=NNc2ccccc2)C(=O)O1	Shiga toxin inh 36 | CHX counter-2 inactive
CC(=O)c1ccc2noc(-c3ccc(F)cc3)c2c1	Shiga toxin inh 52 (no result: NS1 function inh) | CHX counter-2 inactive
Cc1ccc(C)c(C(=O)Cn2ncc(Cl)c(Cl)c2=O)c1	none
CCN(CC)C(=O)CCCc1c[nH]c2ccccc12	Shiga toxin inh 52 | CHX counter-2 inactive
COc1ccc(C)cc1Nc1nc2cc(Cl)c(Cl)cc2nc1-n1nc(C)cc1C	none (no result: NS1 function inh, AmpC no deterg, CHX counter-1, Shiga toxin inh)
O=C(NCc1ccccc1)C1CCCC1	Shiga toxin inh 21 | CHX counter-2 inactive
O=C1c2ccccc2C(=O)N1CCCc1nc(-c2ccncc2)no1	AmpC inh detg inconclusive
Cc1ccc(C(=O)c2cc3c(cc2N)OCCO3)cc1	AmpC inh detg inconclusive
C=C(C)COc1ccc(-c2n[nH]c(C)c2-c2ccc(OC)c(OC)c2)c(O)c1	none
COc1ccc(C)cc1NC(=O)c1ccc(S(=O)(=O)N2CCCCC2)cc1	Shiga toxin inh 25 | CHX counter-2 inactive
Cc1cccc(NC(=O)CNC(=O)COc2ccc(C(=O)c3ccc(F)cc3)cc2)c1C	none
COc1ccc(C(C)(C)C)cc1NC(=O)c1ccc2c(c1)SC1=NS(=O)(=O)CCN12	Shiga toxin inh 40 (no result: NS1 function inh) | CHX counter-2 inactive
CSc1nc(SCCO)c2sc3nc(-c4ccco4)c4c(c3c2n1)CC(C)(C)OC4	Shiga toxin inh 81 | CHX counter-2 inactive
CCOC(=O)c1cc(-c2ccccc2)sc1NC(=O)C(C)(C)C	none
COc1ccccc1NC(=O)Cn1cc(C(=O)c2ccco2)c2ccccc21	Shiga toxin inh 60 | CHX counter-2 inactive
Cc1ccccc1-c1nc(-c2ccccn2)no1	none
O=C(c1cccnc1)c1cc2ccccc2[nH]1	Shiga toxin inh active | CHX counter-2 inactive
COC(=O)c1ccc(CSCc2ccc(C(=O)OC)o2)o1	Shiga toxin inh 38 | CHX counter-2 inactive
Cc1ccc(NC(=O)C(C)N=C2NS(=O)(=O)c3ccccc32)cc1 (stereo unspecified)	Shiga toxin inh 35 (no result: NS1 function inh) | CHX counter-2 inactive
CNC(=O)c1nnsc1S(=O)(=O)c1ccc(Cl)cc1	AmpC no deterg inconclusive, AmpC inh detg inconclusive (no result: NS1 function inh)
CCCCC(=O)Nc1ccc(NC(=O)C2CC2)nc1	Shiga toxin inh 41 | CHX counter-2 inactive
Cc1ccc(S(=O)(=O)c2nnn3c2nc(N(C)Cc2ccccc2)c2cc(Cl)ccc23)cc1C	none (no result: NS1 function inh, AmpC no deterg, CHX counter-1, Shiga toxin inh)
N/C(Cc1ccc(Cl)cc1Cl)=N\OC(=O)Cc1ccc(Cl)cc1	none
Cc1nc2c(Cl)c(C)nn2c2c1CCC2	AmpC inh detg inconclusive (no result: NS1 function inh)
NCCNc1ccc([N+](=O)[O-])c(NC2CC2)c1	AmpC inh detg inconclusive
COc1ccc(-c2csc(-n3ncc(-c4ccccn4)c3N)n2)cc1	none (no result: NS1 function inh)
CCn1c(CN2CCOCC2)nnc1SCC(=O)Nc1ccc(C(C)=O)cc1	none
CC1CCCCN1C(=O)COC(=O)c1ccc2ccccc2n1 (stereo unspecified)	none (no result: NS1 function inh, CHX counter-1, Shiga toxin inh)
CCCNC(=O)c1cc2cc([N+](=O)[O-])ccc2s1	none
CCn1c(SCC(=O)NNC(=O)c2ccc(OC)cc2)nnc1-c1cccnc1	none
CCCc1cc(=O)oc2cc(C)cc(OCC(=O)NCc3ccccn3)c12	Shiga toxin inh 122 | CHX counter-2 inactive
CC(C)c1ccccc1NC(=O)c1ccco1	Shiga toxin inh 58 | CHX counter-2 inconclusive
Cc1ccccc1-c1nnc(SCC#N)o1	Shiga toxin inh 33 | CHX counter-2 inactive
Cc1ccc(C)c(NC(=O)c2nnn(Cc3ccc(F)cc3Cl)c2N)c1	none (no result: NS1 function inh, AmpC no deterg, CHX counter-1, Shiga toxin inh)
COc1ccccc1N1CCN(S(=O)(=O)c2ccc(-c3ccno3)cc2OC)CC1	none (no result: NS1 function inh, AmpC no deterg, CHX counter-1, Shiga toxin inh)
CSc1nc2cc3c(cc2n1C(=O)c1ccc(C)cc1)OCCO3	AmpC inh detg inconclusive, Shiga toxin inh 80 | CHX counter-2 inconclusive
ClCc1nnc(-c2ccccc2)o1	none
O=C(NCCC1=CCCCC1)C1CCN(S(=O)(=O)c2cccc3cccnc23)CC1	AmpC inh detg inconclusive, Shiga toxin inh active | CHX counter-2 inactive
O=c1c2ccccc2sc2nc(C3CCCCC3)n(Cc3ccco3)c(=O)c12	Shiga toxin inh 24 | CHX counter-2 inactive
O=C(O)C/C(=C\c1cc(Br)cs1)c1nc2ccccc2o1	Shiga toxin inh 40 | CHX counter-2 inactive
O=C(Nc1cccc(Cl)c1Cl)c1ccc(-c2ccccc2)cc1	none
Cc1cc2nn(-c3ccc(F)cc3)nc2cc1NC(=O)c1cccc2c(Cl)cccc12	none (no result: NS1 function inh, AmpC no deterg, CHX counter-1, Shiga toxin inh)
CCOC(=O)C1CCCN(c2nc3ccccc3nc2C(C#N)C(=O)OCC)C1 (stereo unspecified)	AmpC inh detg inconclusive, Shiga toxin inh 133 | CHX counter-2 inactive

Source: PubChem BioAssay
